Most compounds without a hit are left out; they make up all but 7.4% or so of the library.
TSHR ag – activates the human thyroid stimulating hormone receptor; Potency, µM (series often up to 57.1 µM), for the others: at the highest dose activation, actives largely listed as activators; hit rate 0.48% among 73,000; HEK293-CNG-TSHR cells (CNG channel as cAMP sensor), membrane potential dye, cAMP; P16473; active = well fitted activation curve with a large enough effect in the main read-out, with a control signal flat, not every such curve was filed as active; inconclusive = small, poorly fitted or top-dose-only effect, or a change in a side signal; inactive = no such curve, though single readings can be large or run the other way; % of control where 0% means no effect;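 also: the control signal comes from parental cells without the receptor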
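HEK 293 cells stably expressing TSHR and a cAMP-gated CNG channel; parental CNG-only cells as counterscreen. Cells preloaded 60 min with membrane potential dye plus 100 uM RO 20-1724, then compound 30 min; fluorescence read at 590 nm.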
CRE-bla Fsk – modulators of forskolin-stimulated CRE signaling in CHO cells; CHO CRE-bla reporter (cAMP response element driving beta-lactamase), forskolin EC10, beta-lactamase ratio; Potency, µM (titrated, usually from 38.2 µM), without a hit: top-dose activity change, negative = inhibition, usual class: activators; hit rate 2.5% among 71,000; AID 662; active = well fitted activation curve with a large enough effect in the signal ratio, with a control signal flat, not every such curve was filed as active; inconclusive = small, poorly fitted or top-dose-only effect, or effect the other way, or a change in a side signal; the % refers to the signal ratio; also: % of control where 0% means no effect
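The 460nm/530nm emission ratio after CCF4 loading defined %Activity, from which AC50 values were obtained. CRE-bla CHO cells received compound dilution series together with an EC10 level of NKH 477 for 3 hours at 37 degrees Celsius.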
Tau fil binding – binders of human tau filaments; P10636; recombinant tau filaments, thioflavin S fluorescence, 15 h; filaments grown with octadecylsulfate alongside compound; hit rate 2% among 71,000; Potency, µM (top dose mostly 57.1 µM), without a hit: at the highest dose activity change, negative = inhibition; AID 596;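 also: % is scaled to controls: 0 for no effect and ±100 for the full control effect; actives lower thioflavin S fluorescence by blocking filaments or displacing dye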
Target sequence (P10636 whole entry, looked up): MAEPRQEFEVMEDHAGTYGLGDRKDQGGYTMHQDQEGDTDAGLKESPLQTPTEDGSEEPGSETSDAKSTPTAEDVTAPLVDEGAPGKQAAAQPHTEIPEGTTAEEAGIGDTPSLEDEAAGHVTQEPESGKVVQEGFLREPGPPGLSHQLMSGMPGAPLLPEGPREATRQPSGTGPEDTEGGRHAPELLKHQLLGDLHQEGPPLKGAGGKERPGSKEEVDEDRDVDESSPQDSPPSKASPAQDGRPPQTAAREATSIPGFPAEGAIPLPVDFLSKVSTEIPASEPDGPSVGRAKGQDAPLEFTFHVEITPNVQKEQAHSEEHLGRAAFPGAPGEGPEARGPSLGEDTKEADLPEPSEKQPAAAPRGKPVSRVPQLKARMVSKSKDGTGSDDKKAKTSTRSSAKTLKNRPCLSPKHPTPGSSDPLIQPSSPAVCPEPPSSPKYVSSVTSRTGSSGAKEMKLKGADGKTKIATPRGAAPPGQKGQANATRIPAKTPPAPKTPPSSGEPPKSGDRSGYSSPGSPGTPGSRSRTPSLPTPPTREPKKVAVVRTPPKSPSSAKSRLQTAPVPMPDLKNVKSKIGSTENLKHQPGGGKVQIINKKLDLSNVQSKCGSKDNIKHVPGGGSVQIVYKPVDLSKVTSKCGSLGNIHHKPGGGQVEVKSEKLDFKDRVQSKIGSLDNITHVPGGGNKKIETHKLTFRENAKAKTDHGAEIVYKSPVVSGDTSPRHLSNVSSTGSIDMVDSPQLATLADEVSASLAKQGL
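Assay mix: 1 uM His-tagged tau, 30 uM sodium octadecylsulfate, thioflavine S dye in HEPES/NaCl/DTT buffer. Compound is added prior to the inducer. Fluorescence after 15 h at 37 C.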
ERK AVP inh – inhibitors of vasopressin-stimulated ERK signaling pathway; HEK293-V1b, vasopressin-stimulated pERK AlphaScreen; Potency, µM (titrated, usually from 57.5 µM), inactives show at the top dose activity, negative = inhibition, most hits filed as inhibitors; hit rate 0.99% among 72,000; AID 995; also: % is scaled to controls: 0 for no effect and ±100 for the full control effect; nearly all actives have a fitted effect of over 55% in size
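Overnight-seeded V1b-HEK293 cells in 1% FBS got compound, then vasopressin (25 nM final, 5 min, 37C), then lysis buffer. AlphaScreen detection of phospho-ERK; activity normalized to basal and full-stimulation controls.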
HEK293 cAMP cs – raises cAMP in parental HEK293 cells, TSHR agonist counter-screen; hit rate 2.5% among 73,000; parental HEK293 CNG cAMP sensor, membrane potential fluorescence; Potency, µM (highest dose often 57.1 µM), for inactives: at the highest dose activation, usual class: activators; also: % of control where 0% means no effect; nearly all actives have a fitted effect of over 55% in size
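Counterscreen for endogenous-receptor signalling: CNG-channel HEK 293 cells report cAMP rise by membrane depolarization. After 60 min dye equilibration with 100 uM RO 20-1724, compounds incubated 30 min before bottom-read fluorescence at 590 nm.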
An asterisk follows results filed as active; ? = inconclusive; nt = no result shown; ! = not active in a repeat; [ ] = remark or other dose. Unless noted, calls follow the shape of the dose curve; as a rule, active = well fitted curve in the direction sought with a large enough effect; inconclusive = small, poorly fitted or top-dose-only effect, or another doubt; inactive = no such curve, though single readings can be large; an effect the other way counts as inactive or inconclusive. Potency is read from the fitted curve at half-maximal effect.

SMILES | TSHR ag | CRE-bla Fsk | Tau fil binding | ERK AVP inh | HEK293 cAMP cs
C=C1C(=O)C=C2CN(C(=O)c3ccccc3)[C@@](Cc3ccc(F)cc3)(C(=O)OC)[C@@H]12 | ? | ? | -10% | 10µM* | ?
COc1ccc(-n2c(=O)c(-c3cc(F)cc(F)c3)nc3cnc(N4CCNCC4)nc32)cc1 | 5% | ? | 3.2µM* | 9% | 11%[0.457 µM]
Clc1ccc(-c2nnc(N3CCCC3)nn2)cc1 | -49% | 4% | 13µM* | -16% | -29%
Cc1cc(N2CCOCC2)nc2cc(O)ccc12 | ? | ? | 18% | nt | 6.3µM*
CC(C)Cc1cc(-c2ccco2)c(C#N)c(N)n1 | ? | 1.6µM* | -1% | -18% | ?
CC(C)(C)C(=O)[C@H]([C@@H](c1ccccc1)N1CCOCC1)N1CCOCC1 | 11%[11.4 µM] | 1%[7.6 µM] | 7%[11.4 µM] | -19%[11.5 µM] | 25%[11.4 µM]
CN1C[C@H](C(=O)N[C@@]2(C)O[C@@]3(O)C4CCCN4C(=O)C(Cc4ccccc4)N3C2=O)C[C@H]2c3cccc4[nH]cc(c34)C[C@H]21 (some centres not stated) | nt | nt | nt | 8% | nt
Cc1cccn2c(=O)c3cc(C(=O)NC4CCCC4)c(=N)n(C4CCCC4)c3nc12 | ? | ? | 0.4µM* | 10% | -55%
CC(C)OC(=O)c1cn(-c2ccccc2)nc1-c1ccco1 | 25µM* | 11% | -2% | -16% | 18%
Cc1ccc(S(=O)(=O)N[C@H]2COC(=O)[C@H](C)COC(=O)[C@H](C)NC(=O)C/C=C\[C@H]2C)cc1 | 3%[11.4 µM] | nt | nt | 0%[11.5 µM] | -2%[11.4 µM]
NNS(=O)(=O)c1cc(C(=O)O)cc(C(=O)O)c1 | -4%[11.4 µM] | 5%[7.6 µM] | 5%[11.4 µM] | -18%[11.5 µM] | 3%[11.4 µM]
O=C(c1ccc(-c2cccc(C(F)(F)F)c2)o1)N1CCOCC1 | 14% | ? | 8% | -4% | 3%
O=C(c1cnccn1)N1CCC[C@@]2(CCN(c3cccc(-c4ccccc4)c3)C2)C1 | ? | 4% | ? | ? | ?
CC(=O)Nc1ccc(NC(=O)c2cc(C)nn2-c2ccccc2)cc1 | ? | -1% | -6% | 13% | ?
CCc1c(C)sc(NC(=O)c2cccs2)c1C(=O)OC(C)C | 0% | ? | 10% | 106% | 6%
C=CCN1CCc2c(cc(O)c(O)c2Br)[C@H](c2ccccc2)C1 | ? | -7% | -4% | -3% | ?
CCOC(=O)N1CCN(c2cc3[nH]c(=S)[nH]c3cc2F)CC1 | nt | -4% | -10% | -25% | 0%
O=c1[nH]c(=O)n(C2CCCCCC2)c(O)c1C=NCc1ccc(F)cc1 | nt | 13µM* | -22% | -21% | 4%
Cc1c(C(=O)NCc2ccc3c(c2)OCO3)oc2ccccc12 | ? | ? | 12% | 30% | 25µM*
O=[N+]([O-])c1ccc(NN=C2c3ccccc3Cc3ccccc32)c([N+](=O)[O-])c1 | -5%[11.4 µM] | 5%[7.6 µM] | ? | -15%[11.5 µM] | -3%[11.4 µM]
CCC(=O)N1CCCc2cc(S(=O)(=O)N3CCN(c4ccccc4F)CC3)ccc21 | ? | ? | 14% | 4% | 25µM*
COCCNC(=O)c1cc2c(=O)n3cccc(C)c3nc2n(Cc2ccncc2)c1=N | 11% | 4% | -6% | -8% | 9%
COc1ccc(-c2nsc3c(N4CCN(C(=O)c5ccco5)CC4)ncnc23)cc1 | ? | 10% | -4% | 24% | ?
O=C(c1cc2nc(-c3ccccc3)cc(C(F)(F)F)n2n1)N1CCCC1 | 22% | ? | -9% | 0% | 7%
CC(=O)CC(=O)Nc1ccccc1 | 1% | -5% | 1% | 4% | -2%
SMILES | TSHR ag | CRE-bla Fsk | Tau fil binding | ERK AVP inh | HEK293 cAMP cs
CCOC(=O)N1CCC(NC(=O)c2cc3c(-c4cccc(OC)c4)nn(C)c3s2)CC1 | 10% | ? | 339% | 32% | -1%
c1cncc(-c2nc(N3CCCCCC3)c3ccccc3n2)c1 | ? | ? | 141% | 20µM* | 25µM*
CC(=O)C(C)Oc1ccc2c3c(c(=O)oc2c1)CCCCC3 (configuration not stated) | 25µM* | ? | 2% | -8% | 16%
Cc1cc2nn(-c3cccc4ccccc34)nc2cc1N | -6% | 21% | 7.9µM* | -23% | -6%
CCOC(=O)c1nnc2cc(-c3ccc(Br)cc3)nn2c1C | 0% | 11% | 10µM* | 8% | -28%
Cn1c(=O)c2[nH]c(CCCCC(=O)O)nc2n(C)c1=O | 5%[11.4 µM] | 10%[7.6 µM] | 2%[11.4 µM] | 14%[11.5 µM] | 3%[11.4 µM]
Cn1nc(C(=O)Nc2cccnc2)c2ccccc2c1=O | -2% | 10µM* | -17% | -8% | -3%
CC(=O)OC[C@@H]1O[C@@H](O/N=C2/C[C@@H](O)[C@@H](O)[C@@H]3[C@@H]4C(=O)N(C5CCCCC5)C(=O)[C@H]4CC[C@@H]23)[C@H](OC(C)=O)[C@H](OC(C)=O)[C@@H]1OC(C)=O | 1%[11.4 µM] | nt | nt | 14%[11.5 µM] | -3%[11.4 µM]
CCN(C(=O)c1ccc(C(C)(C)C)cc1)c1nnc(Cn2nnc3ccccc32)s1 | ? | -10% | 17% | ? | 25µM*
CCOC(=O)c1[nH]c2c(c1C)C(=O)CC(c1ccco1)C2 (configuration not stated) | ? | 1µM* | 4% | -27% | 32µM*
O=C(COc1ccccc1)N1CCN(c2ncnc3c2cnn3-c2ccccc2)CC1 | 20% | 1% | 20% | 25µM* | 9%
c1ccc(-c2cnc(CSc3ncnc4sccc34)o2)cc1 | ? | 2% | -13% | 32µM* | 16µM*
Cc1nc(N2CCOCC2)c2nc(-c3ccccc3)n(CCN(C)C)c2n1 | 5% | 19% | -2% | -14% | 20%
CC(=O)Nc1cccc(NC(=O)C2CC3CCC2C3)c1 (configuration not stated) | 3% | 1% | -21% | -14% | -6%
Cc1cccc(-n2c(=O)[nH]c3c(C(N)=O)nc(C(C)C)nc32)c1 | 4%[11.4 µM] | ? | 16µM* | -22% | 11%
COc1ccc(-c2nc3cnc(N(C)C)nc3n(C)c2=O)cc1 | 2% | 2µM* | 181% | 36% | 3%[0.457 µM]
C=CCn1c(SCn2nnc3ccccc3c2=O)nc2scc(-c3cccs3)c2c1=O | 3% | 2µM* | -11% | -5% | -7%
O=C(O)c1cc(=O)c2cccc(O)c2[nH]1 | nt | nt | nt | 2% | nt
CC1=NN(C(=O)c2ccncc2)C(=O)[C@@H]1N=Nc1ccc2ccccc2c1 | -4%[11.4 µM] | -2%[7.6 µM] | 1.6µM* | -27%[11.5 µM] | -2%[11.4 µM]
CCOc1ccc(Nc2oc(-c3cccs3)nc2C#N)cc1 | -28% | 13µM* | -1% | -7% | 27%
CCN1C(=O)c2cccc3c(NC(=O)c4ccc5c(c4)OCCO5)ccc1c23 | nt | 2.5µM* | 280% | 14% | 12%
COc1cccc(C2CC(c3ccccc3C)n3nc(N)nc3N2)c1 (configuration not stated) | 0% | 5% | -9% | -22% | 7%
CCc1ccc(NC(=O)Nc2cccs2)cc1 | -23% | 18% | 25µM* | 4% | -4%
